Results from PubChem BioAssay (NCATS).
Records with an inconclusive call do not appear. Entries that show only a call come without a potency. The source made the active and inactive calls. Calls follow the shape of the dose curve; as a rule, active = well fitted inhibition curve with a large enough effect; inconclusive = small, poorly fitted or top-dose-only effect; inactive = flat fitted curve, though single readings scatter.

What follows are compounds tested against Aldehyde dehydrogenase, mitochondrial (Homo sapiens) (UniProt P05091) (assay: qHTS for Inhibitors of the Aldehyde Dehydrogenase Family (ALDH2) Primary screen (AID 2061308; also: nearly all actives have a fitted effect of over 55% in size)). Conditions: ALDH2 enzyme inhibition qHTS, 1536-well; series mostly up to 56 µM.
For `COc1cc(OC)cc(-c2csc(N3CCC(C(N)=O)CC3)n2)c1`, the Potency was “inactive”. With `Cc1ccc(-c2nc3ccccc3[nH]2)cc1NC(=O)c1ccc(-c2cccc(Cl)c2)o1` the Potency was “inactive”. For `O=C(O)c1ccc(CSc2nnc(-c3cccc(S(=O)(=O)NC4CCCC4)c3)n2-c2ccc(F)cc2)cc1`, the Potency was “inactive”. In the case of `N#Cc1nc(Nc2cc(F)cc(Cl)c2)nc(NC2CCCC2)n1`, the Potency is reported as “inactive”. With `CCN(CC)CCn1c(-c2ccccc2)nc2c(NCc3ccccc3)nc(C)nc21` the Potency was “inactive”. In the case of `O=C(c1ccccc1)N(C(=O)c1ccccc1)c1ncnc2c1C(c1ccccc1)c1c(ccc3ccccc13)O2` (stereo not given), the Potency is reported as “inactive”. With `O=C(O)c1cccc2c1C(=O)N(c1ccccc1)C2` the Potency was “inactive”. `Cc1cc2c(s1)c1cnn(Cc3ccccc3C)c(=O)c1n2C` was tested, and the Potency was “inactive”. With `O=C1C[C@]23C=CCN4CCC5c6cc7c(cc6N1[C@@]5(CC2)C43)OCO7` (stereo not given in full) the Potency was “inactive”. With `CO/N=C(/C(=O)N[C@@H]1C(=O)N2C(C(=O)O)=C(Cn3nnc(C)n3)CS[C@H]12)c1csc(N)n1` the Potency was “inactive”. In the case of `COc1ccc(-c2ccc3ncnc(NCc4cccs4)c3c2)cc1`, the Potency is reported as “inactive”. With `C[C@@H]1CC[C@]2(C(=O)O)CC[C@]3(C)C(=CCC4[C@@]5(C)C[C@@H](O)[C@H](O)[C@@](C)(CO)C5CC[C@]43C)C2[C@H]1C` (stereo not given in full) the Potency was “inactive”. `CCOC(=O)c1csc(-n2nc(-c3ccc(F)c(F)c3)c(Cc3ccc(S(N)(=O)=O)cc3)c2N)n1` was tested, and the Potency was “inactive”. For `Cc1cc(OCCCSc2nc(-c3ccc(C(C)(C)C)cc3)nc3cc(=O)[nH]n23)ccc1Cl`, the Potency was “inactive”. `Oc1cccc2cc(-c3ccncc3)cnc12` was tested, and the Potency was “inactive”.
